Experimental data taken from PubChem BioAssay (EPA / NIEHS).
The source made the active and inactive calls. How the source made its calls: active means hit-call score of the fitted dose curve at least 0.9, where 1 is the maximum; inactive means score below 0.9.

These molecules were tested on Fatty acid synthase (Homo sapiens) (UniProt P49327) (assay: LTEA_HepaRG_FASN: Life Technologies and Expression Analysis (LTEA) Assay for Fatty Acid Synthase (FASN) using HepaRG (AID 2283448)). Conditions: mRNA level, 48 h; actives raise or lower the signal.
Procedure: LTEA_HepaRG is a cell based, multiplexed-readout assay that uses HepaRG, a human liver cell line, with measurements taken at 48 hours after chemical dosing on a 96-well plate.LTEA_HepaRG_FASN is one of 102 assay component(s) measured in the LTEA HepaRG cell culture assay. It is a marker of Steatosis.Data from the assay component LTEA_HepaRG_FASN was analyzed into 1 endpoint. This assay endpoint, LTEA_HepaRG_FASN, was analyzed with bidirectional fitting relative to DMSO as the negative control and baseline of activity. Using a type of inducible reporter, measures of mRNA induction for gain or loss-of-signal activity can be used to understand regulation of transcription factor activity. To generalize the intended target to other relatable targets, this assay endpoint is annotated to the lyase intended target family, where the subfamily is fatty acid synthase.
A total of 1060 chemcials from the ToxCast library were tested in eight-point concentration-response experiments. Cell culture and cytotoxicity assays were conducted at Thermo Fisher Scientific's Custom Services facility (Madison, WI). A single lot of human HepaRG cells (Thermo Fisher Scientific, Frederick, MD) was used for the cell culture experiments. 96-well format collagen type I coated plates of human HepaRG cells were prepared using established methods. Briefly, cryopreserved HepaRG cells were thawed, plated at a density of approximately 100,000 cells/well in HepaRG Thaw, Plate, and General Purpose media (HPRG770, Thermo Fisher Scientific), and incubated for 48 hours. 0.5% DMSO was selected as vehicle control to balance the requisite need of DMSO in HepaRG cultures to maintain differentiation (for example, baseline metabolism, proportions of hepatocytes vs. cholangiocytes), while enabling further hepatic receptor pathway activation (for example, PXR and CAR) in response to chemical exposure. 48 hours after plating, the culture medium was replaced with HepaRG Serum-Free Incudtion Media. Cells were exposed to each test chemical in duplicate and maintained in CO2 incubators for another 48 hours. Chemical plates were thawed to room temperature and 200x concentrations of treatment groups were prepared. 8-point conentration-reponse curves were made with the highest exposure at 100 uM, followed by half-log dilutions, all in 0.5% DMSO. Each test plate contained variouse controls, induction positive controls (1mM phenobarbital), cytotoxicity positive controls ([…] aflatoxin B1), vehicle controls (0.5% DMSO), and total lysis controls (0.5% DMSO). Cell morphology images were taken using an Essen IncuCyte FLR automated microscope, with six 96-well plates imaged in about 24 minutes. Images were captured and exported and JPEG files. Spent culture media was transfered to black-well plates for the LDH assay, and remaining media was sorted at -80 C for later use. Cells were treated with RLT buffer and frozen until shipped for gene expression analysis. Total RNA was isolated from the cell suspension in 75 uL of Buffer RLT (Qiagen, Germantown, MD 20874) by Quintiles/Expression Analysis (Durham, NC) using a custom isolation procedure. Total RNA from each plate well was transferred to a preamplification plate. Fluidigm's 96.96 Dynamic ArrayTM (Fluidigm, Amsterdam, the Netherlands) technology was used for gene expression analyses by quantitative reverse transcription polymerase chain reaction (qRT-PCR, performed by Quintiles/Expression Analysis, Durham, NC)89. Standard TaqManTM Assays (Applied Biosystems/ThermoFisher Scientific, Foster City, CA) were used to assess the expression of 93 genes selected based on their selectivity and sensitivity to important hepatic receptors known to be modulated by environmental chemicals; importance in human hepatocyte functionality; and hepatotoxicity. […]

Chain of Fatty acid synthase (Homo sapiens) (P49327 whole entry, looked up): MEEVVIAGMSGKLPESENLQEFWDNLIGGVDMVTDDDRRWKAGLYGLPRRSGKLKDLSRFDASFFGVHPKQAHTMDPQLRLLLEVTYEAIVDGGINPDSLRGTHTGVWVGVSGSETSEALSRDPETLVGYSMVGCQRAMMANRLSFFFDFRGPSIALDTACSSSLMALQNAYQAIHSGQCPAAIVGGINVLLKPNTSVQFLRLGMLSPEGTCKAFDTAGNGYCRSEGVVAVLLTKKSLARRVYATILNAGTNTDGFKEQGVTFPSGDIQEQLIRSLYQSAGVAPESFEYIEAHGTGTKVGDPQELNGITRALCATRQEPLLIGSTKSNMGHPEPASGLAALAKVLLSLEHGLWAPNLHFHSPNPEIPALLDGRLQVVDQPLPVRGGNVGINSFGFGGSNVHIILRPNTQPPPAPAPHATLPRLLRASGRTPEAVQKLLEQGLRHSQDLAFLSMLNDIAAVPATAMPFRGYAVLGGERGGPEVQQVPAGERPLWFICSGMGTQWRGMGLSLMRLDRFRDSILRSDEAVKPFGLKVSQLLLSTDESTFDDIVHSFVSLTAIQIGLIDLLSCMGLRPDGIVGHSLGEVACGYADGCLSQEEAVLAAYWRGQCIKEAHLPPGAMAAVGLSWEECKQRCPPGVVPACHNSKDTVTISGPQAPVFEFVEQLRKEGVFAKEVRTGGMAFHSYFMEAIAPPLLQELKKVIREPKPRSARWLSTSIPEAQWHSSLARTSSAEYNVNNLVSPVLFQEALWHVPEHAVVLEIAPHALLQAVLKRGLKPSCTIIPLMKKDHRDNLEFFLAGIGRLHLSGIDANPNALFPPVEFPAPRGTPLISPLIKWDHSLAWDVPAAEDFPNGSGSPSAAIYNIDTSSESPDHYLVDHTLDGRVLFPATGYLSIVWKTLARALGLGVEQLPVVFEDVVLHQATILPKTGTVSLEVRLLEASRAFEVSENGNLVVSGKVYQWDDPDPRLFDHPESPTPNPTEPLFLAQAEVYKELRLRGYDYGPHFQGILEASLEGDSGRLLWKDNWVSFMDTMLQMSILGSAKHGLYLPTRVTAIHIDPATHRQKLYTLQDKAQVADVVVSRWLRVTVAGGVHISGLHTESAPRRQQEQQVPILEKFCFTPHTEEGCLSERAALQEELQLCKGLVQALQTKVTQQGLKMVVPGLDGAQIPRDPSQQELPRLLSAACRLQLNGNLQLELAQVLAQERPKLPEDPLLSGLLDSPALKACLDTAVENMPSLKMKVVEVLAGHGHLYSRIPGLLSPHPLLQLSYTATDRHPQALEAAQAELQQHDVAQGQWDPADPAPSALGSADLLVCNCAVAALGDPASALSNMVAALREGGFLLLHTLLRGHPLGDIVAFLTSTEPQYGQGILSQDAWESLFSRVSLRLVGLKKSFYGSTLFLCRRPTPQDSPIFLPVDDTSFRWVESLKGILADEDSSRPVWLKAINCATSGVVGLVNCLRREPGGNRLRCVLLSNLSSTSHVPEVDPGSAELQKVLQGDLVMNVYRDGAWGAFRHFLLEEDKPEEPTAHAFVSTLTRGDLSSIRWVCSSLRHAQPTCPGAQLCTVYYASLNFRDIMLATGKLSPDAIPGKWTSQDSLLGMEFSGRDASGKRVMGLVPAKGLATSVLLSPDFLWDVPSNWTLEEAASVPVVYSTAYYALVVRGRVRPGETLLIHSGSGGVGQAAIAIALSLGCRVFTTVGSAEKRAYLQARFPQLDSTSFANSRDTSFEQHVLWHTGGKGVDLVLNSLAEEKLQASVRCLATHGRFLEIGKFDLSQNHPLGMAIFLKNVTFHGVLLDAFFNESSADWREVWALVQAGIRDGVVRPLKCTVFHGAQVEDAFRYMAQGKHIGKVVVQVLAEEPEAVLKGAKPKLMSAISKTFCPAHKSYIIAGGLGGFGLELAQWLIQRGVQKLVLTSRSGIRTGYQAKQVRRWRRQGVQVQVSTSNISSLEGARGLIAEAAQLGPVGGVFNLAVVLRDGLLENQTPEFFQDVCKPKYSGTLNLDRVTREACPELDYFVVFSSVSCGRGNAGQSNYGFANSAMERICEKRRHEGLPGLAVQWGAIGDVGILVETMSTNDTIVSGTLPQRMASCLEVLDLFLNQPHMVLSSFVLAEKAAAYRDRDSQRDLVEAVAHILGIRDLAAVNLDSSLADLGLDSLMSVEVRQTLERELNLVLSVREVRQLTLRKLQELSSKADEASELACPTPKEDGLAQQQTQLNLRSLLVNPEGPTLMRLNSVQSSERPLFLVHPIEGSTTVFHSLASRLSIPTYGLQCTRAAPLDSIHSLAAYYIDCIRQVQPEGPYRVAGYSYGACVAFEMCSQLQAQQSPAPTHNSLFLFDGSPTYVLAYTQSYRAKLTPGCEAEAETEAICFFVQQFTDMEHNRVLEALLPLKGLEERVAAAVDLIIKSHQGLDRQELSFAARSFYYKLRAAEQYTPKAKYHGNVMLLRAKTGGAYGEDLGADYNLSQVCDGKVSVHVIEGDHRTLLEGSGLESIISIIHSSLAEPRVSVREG

| Structure (SMILES) | outcome | AC50 |
| --- | --- | --- |
| c1ccc2[nH]c(-c3cscn3)nc2c1 | inactive | – |
| CCCN(CCC)C(=O)SCC | inactive | – |
| CSC(=O)c1cccc2nnsc12 | inactive | – |
| N#CSCSc1nc2ccccc2s1 | – | 68.3 µM (active) |
| CCOC(=O)NCCOc1ccc(Oc2ccccc2)cc1 | – | 50 µM (active) |
| C#CCOC(=O)[C@@H](C)Oc1ccc(Oc2ncc(Cl)cc2F)cc1 | – | 13.3 µM (active) |
| CCCOC(=O)c1ccc(C(=O)OCCC)nc1 | inactive | – |
| CCCCOC(=O)[C@@H](C)Oc1ccc(Oc2ccc(C(F)(F)F)cn2)cc1 | inactive | – |
| CC(C)CCCCCCc1ccc(O)cc1 | inactive | – |
| C#C[C@]1(O)CC[C@H]2[C@@H]3CCC4=CC(=O)CC[C@@H]4[C@H]3CC[C@@]21CC | inactive | – |
| CCCCC(CC)CN1C(=O)C2C3C=CC(C3)C2C1=O (stereo not given) | – | 34.6 µM (active) |
| CC(C)(c1ccc(O)cc1)c1ccc(O)cc1 | inactive | – |
| CC(C)(C)[C@@H](O)[C@@H](Cc1ccc(Cl)cc1)n1cncn1 | – | 50 µM (active) |
| O=C(Nc1ccc([N+](=O)[O-])cc1Cl)c1cc(Cl)ccc1O | – | 2.94 µM (active) |
| CCN(Cc1c(F)cccc1Cl)c1c([N+](=O)[O-])cc(C(F)(F)F)cc1[N+](=O)[O-] | – | 50 µM (active) |
| C[C@]12C[C@H](O)[C@H]3[C@@H](CCC4=CC(=O)CC[C@@]43C)[C@@H]1CC[C@@H]2C(=O)CO | inactive | – |
| CCOC(=O)c1ccc(O)cc1 | inactive | – |
| CCCCCCC(C)OC(=O)COc1nc(F)c(Cl)c(N)c1Cl (stereo not given) | inactive | – |
| CCOC(=O)C(C)Oc1ccc(Oc2nc3ccc(Cl)cc3o2)cc1 (stereo not given) | inactive | – |
| CCOC(=O)C(C)Oc1ccc(Oc2cnc3cc(Cl)ccc3n2)cc1 (stereo not given) | – | 43 µM (active) |

| Structure (SMILES) | outcome | AC50 |
| --- | --- | --- |
| CCSC(=O)N(CC(C)C)CC(C)C | inactive | – |
| CN(C)C(=O)Nc1ccc(Cl)c(Cl)c1 | – | 20.3 µM (active) |
| COC(=O)CSc1cc(N=c2sc(=O)n3n2CCCC3)c(F)cc1Cl | inactive | – |
| Oc1ccc(C(c2ccc(O)cc2)C(Cl)(Cl)Cl)cc1 | – | 88.8 µM (active) |
| CCC(C)OC(=O)N1CCCCC1CCO (stereo not given) | inactive | – |
| COCCO | inactive | – |
| CC(=O)S[C@@H]1CC2=CC(=O)CC[C@]2(C)[C@H]2CC[C@@]3(C)[C@@H](CC[C@@]34CCC(=O)O4)[C@H]12 | – | 37.3 µM (active) |
| OB(O)O | inactive | – |
| CCCN(CCC)c1c([N+](=O)[O-])cc(C(F)(F)F)c(N)c1[N+](=O)[O-] | – | 50 µM (active) |
| C=CCOC(Cn1ccnc1)c1ccc(Cl)cc1Cl (stereo not given) | – | 38.3 µM (active) |
| COC(=O)c1ccc(I)cc1S(=O)(=O)NC(=O)Nc1nc(C)nc(OC)n1 | inactive | – |
| O=C(O)C1(C(=O)Nc2ccc(Cl)cc2Cl)CC1 | – | 69.8 µM (active) |
| N[C@@H](Cc1cc(I)c(Oc2ccc(O)c(I)c2)c(I)c1)C(=O)O | inactive | – |
| CCCCCOC(=O)COc1cc(N2C(=O)C3=C(CCCC3)C2=O)c(F)cc1Cl | inactive | – |
| CCCCOCCOCCOCc1cc2c(cc1CCC)OCO2 | inactive | – |
| CCN(CC)C(=O)c1cccc(C)c1 | inactive | – |
| CCCCOC(=O)C(C)Oc1ccc(Oc2ccc(C(F)(F)F)cn2)cc1 (stereo not given) | inactive | – |
| CCOC(=O)COc1cc(-n2ncc(C(F)(F)F)c(C)c2=O)c(F)cc1Cl | inactive | – |
| CCCCC(CC)COC(=O)c1ccccc1C(=O)O (stereo not given) | inactive | – |
| O=C(O)c1ccccc1 | inactive | – |
